# BLM helicase inh = qHTS Assay for Inhibitors of Bloom's syndrome helicase (BLM); 0.2% of 350,000 active; Potency, µM (series often up to 56.1 µM), for inactives: at the highest dose activity change, negative = inhibition, usual class: inhibitors; RecQ-like DNA helicase BLM (Homo sapiens), P54132; recombinant BLM DNA unwinding, fluorescence dequenching;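 also: plate controls were vehicle for no effect and no enzyme for full effect; nearly all actives have a fitted effect of over 35% in size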
# Target sequence (P54132 whole entry, looked up): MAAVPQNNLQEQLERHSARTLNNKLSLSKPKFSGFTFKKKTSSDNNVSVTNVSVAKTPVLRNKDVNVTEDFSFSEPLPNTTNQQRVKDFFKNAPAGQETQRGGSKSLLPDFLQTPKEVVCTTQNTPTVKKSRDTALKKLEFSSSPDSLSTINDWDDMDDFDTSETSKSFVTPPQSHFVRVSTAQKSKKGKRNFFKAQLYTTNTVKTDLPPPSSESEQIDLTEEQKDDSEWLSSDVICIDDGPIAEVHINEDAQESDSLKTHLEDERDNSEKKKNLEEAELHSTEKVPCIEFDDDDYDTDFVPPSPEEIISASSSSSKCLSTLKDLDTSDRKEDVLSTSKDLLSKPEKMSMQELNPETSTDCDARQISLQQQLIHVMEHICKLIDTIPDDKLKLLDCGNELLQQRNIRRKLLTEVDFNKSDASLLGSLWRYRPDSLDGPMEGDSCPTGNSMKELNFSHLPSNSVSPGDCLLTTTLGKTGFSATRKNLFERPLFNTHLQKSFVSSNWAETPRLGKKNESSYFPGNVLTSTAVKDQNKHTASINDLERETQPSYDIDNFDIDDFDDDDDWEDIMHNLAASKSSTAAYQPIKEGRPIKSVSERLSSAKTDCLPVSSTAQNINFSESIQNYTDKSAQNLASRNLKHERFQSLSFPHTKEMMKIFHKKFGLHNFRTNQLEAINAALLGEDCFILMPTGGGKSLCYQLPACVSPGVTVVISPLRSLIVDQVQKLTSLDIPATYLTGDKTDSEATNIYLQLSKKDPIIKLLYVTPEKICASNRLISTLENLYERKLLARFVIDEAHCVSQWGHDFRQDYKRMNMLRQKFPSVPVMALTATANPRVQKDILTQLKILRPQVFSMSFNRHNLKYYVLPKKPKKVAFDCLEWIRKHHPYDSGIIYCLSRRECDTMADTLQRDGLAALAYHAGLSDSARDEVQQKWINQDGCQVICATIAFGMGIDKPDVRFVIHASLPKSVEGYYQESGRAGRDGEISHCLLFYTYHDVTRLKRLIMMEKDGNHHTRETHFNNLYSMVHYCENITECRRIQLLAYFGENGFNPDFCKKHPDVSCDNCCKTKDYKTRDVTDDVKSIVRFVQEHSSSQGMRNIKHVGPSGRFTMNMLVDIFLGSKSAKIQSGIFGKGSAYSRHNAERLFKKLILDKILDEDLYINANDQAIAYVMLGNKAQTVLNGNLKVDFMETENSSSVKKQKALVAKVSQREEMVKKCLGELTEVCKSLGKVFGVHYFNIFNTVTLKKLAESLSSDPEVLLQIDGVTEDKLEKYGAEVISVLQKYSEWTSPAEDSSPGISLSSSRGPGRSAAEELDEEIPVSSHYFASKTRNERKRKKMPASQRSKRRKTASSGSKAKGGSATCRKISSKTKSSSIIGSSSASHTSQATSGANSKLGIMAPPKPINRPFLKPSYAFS
# APE1 inh-1 = qHTS Assay for Inhibitors of the Human Apurinic/apyrimidinic Endonuclease 1 (APE1); 0.35% of 350,000 active; recombinant APE1, TAMRA/BHQ-2 abasic DNA cleavage fluorescence; Potency, µM (top dose mostly 65.8 µM), without a hit: at the highest dose activity change, negative = inhibition, usual class: inhibitors; DNA repair nuclease/redox regulator APEX1 (Homo sapiens), P27695;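 also: plate controls were vehicle for no effect and reference inhibitor for full effect; nearly all actives have a fitted effect of over 55% in size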
#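 Enzyme (0.75 nM final) and test compound are incubated 15 min at room temperature before adding 50 nM quenched THF abasic-site duplex. Cleavage dequenches TAMRA, followed at 525/598 nm over three reads one minute apart.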
# RECQ1 helicase = qHTS Assay for Inhibitors of RecQ-Like Dna Helicase 1 (RECQ1). ATP-dependent DNA helicase Q1 (Homo sapiens), P46063. RECQ1 DNA unwinding, red fluorescence kinetic read. Potency, µM (doses to about 57.3 µM), for the others: top-dose activity, negative = inhibition, hits mostly inhibitors. 0.54% of 240,000 active;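 also: plate controls were vehicle for no effect and no enzyme for full effect; nearly all actives have a fitted effect of over 30% in size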
#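 RECQ1T1 50 nM; forked duplex (20 bp + 30-nt ss tails) 200 nM, ATP 2 mM final; pH 8.0, 2 mM MgCl2, 2.5 ug/ml poly(dI-dC); 15 min compound preincubation; discontinuous kinetic read over 2 h at RT.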
# L3MBTL1 inh = qHTS Assay for the Inhibitors of L3MBTL1 | Lethal(3)malignant brain tumor-like protein 1 (Homo sapiens), Q9Y468 | AlphaScreen L3MBTL1–H3K9me1 peptide binding | Potency, µM (highest dose often 57.1 µM), inactives show at the top dose activity, negative = inhibition, most hits filed as inhibitors | 0.66% of 230,000 active; also: nearly all actives have a fitted effect of over 60% in size
#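 L3MBTL1 50 nM + b-AHA-H3(1-15)K9me1 75 nM, 30 min RT; compound added, 30 min RT; streptavidin donor/Ni-chelate acceptor beads 10 ug/mL each final, 30 min RT dark; AlphaScreen read.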
# WRN helicase inh = qHTS for Inhibitors of WRN Helicase | 0.46% of 360,000 active | WRN helicase unwinding, fluorescent forked duplex, kinetic | Potency, µM (titrated, usually from 114 µM), inactives show top-dose activity change, negative = inhibition, most hits filed as inhibitors | AID 651768, 2012 | Bifunctional 3'-5' exonuclease/ATP-dependent helicase WRN (Homo sapiens), Q14191; also: nearly all actives have a fitted effect of over 55% in size
#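 WRN at 20 nM final was preincubated with compound for 15 min at room temperature; reaction started with 100 nM forked duplex oligonucleotide carrying fluorophore and quencher plus 2 mM ATP (final). Unwinding followed kinetically by red fluorescence (ex 525/em 598 nm).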
# APE1 dye cs = Counterscreen for APE1 Inhibitors: Fluorescent Dye Displacement Assay | shares compounds with APE1 inh-1 | DNA fluorescent dye displacement counterscreen, fluorescence | Potency, µM (titrated, usually from 28.5 µM), without a hit: top-dose activity change, negative = inhibition, usual class: inhibitors | 7% of 480 active;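 also: loss of thiazole orange fluorescence as the dye is displaced from duplex DNA; 0% = ThO with dsDNA and no compound and -100% = ThO without dsDNA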
# Endo IV inh = Counterscreen for APE1 Inhibitors: qHTS Assay for Inhibitors of Endonuclease IV. shares compounds with APE1 inh-1. E. coli Endo IV, fluorogenic AP-site DNA cleavage. Potency, µM (highest dose often 27.1 µM), without a hit: at the highest dose activity change, negative = inhibition, hits mostly inhibitors. 4% of 560 active;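 also: plate controls were uninhibited enzyme wells for no effect and no enzyme buffer wells for full effect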
# APE1 inh-2 = Confirmation qHTS Assay for Inhibitors of the Human Apurinic/apyrimidinic Endonuclease 1 (APE1). AID 2572, 2010. purified APE1, fluorogenic abasic-site DNA cleavage. Potency, µM (titrated, usually from 57.1 µM), inactives show at the highest dose activity change, negative = inhibition, hits mostly inhibitors. 44% of 750 active. shares compounds with APE1 inh-1; also: nearly all actives have a fitted effect of over 30% in size
# APE1 FP inh = qHTS FP-Based Assay for Inhibitors of the Human Apurinic/apyrimidinic Endonuclease 1 (APE1) | 7% of 480 active | AID 2573, 2010 | shares compounds with APE1 inh-1 | Potency, µM (titrated, usually from 28.5 µM), for the others: top-dose activity, negative = inhibition, actives largely listed as inhibitors | APE1 binding to TAMRA-labelled double-stranded DNA, fluorescence polarization displacement
# Active calls of the source: *; i = inactive; u = inconclusive; x = not tested or not shown; [ ] = remark or other dose. Sampled rows, rich in hits. Any-hit rate of the full collection: about 0.92%. Calls follow the shape of the dose curve; as a rule, active = well fitted curve in the direction sought with a large enough effect; inconclusive = small, poorly fitted or top-dose-only effect, or another doubt; inactive = no such curve, though single readings can be large; an effect the other way counts as inactive or inconclusive. Unless noted, % is scaled to controls: 0 for no effect and ±100 for the full control effect; potency is read from the fitted curve at half-maximal effect.
SMILES,BLM helicase inh,APE1 inh-1,RECQ1 helicase,L3MBTL1 inh,WRN helicase inh,APE1 dye cs,Endo IV inh,APE1 inh-2,APE1 FP inh
Cc1c(-c2ccc(Cl)cc2)oc(=O)c2c(N)n(-c3ccccc3)nc12,u,-6.6%,-10.1%,-2.0%,-32.5%,x,x,u,x
CC(=O)Oc1ccc2c(=O)c(/C=N/c3cc(=O)[nH]c(=S)[nH]3)coc2c1,0.1%,5.9%,-0.2%,-13.1%,-26.4%,x,x,-38.7%,x
CCC1=NNc2cccc3c(OC)ccc1c23,u,u,-17.2%,x,x,u,8.2%,-6.0%[24.4 µM],1.1%
Cc1cc2c(N)cccc2nn1,5.62µM*,-1.0%,-3.4%,x,u,x,x,x,x
CCOC(=O)c1cccc(NC(=O)/C=C/c2cccc([N+](=O)[O-])c2)c1,-2.2%,-0.4%,-11.4%,0.1%,3.0%,x,x,x,x
N#Cc1c(-c2ccc(Cl)cc2)no[n+]1[O-],x,-3.9%,x,x,x,x,x,x,x
COc1ccc2c(c1)c(=O)oc1cc(OCC(=O)N3CCCC(C)C3)ccc12 (stereo unspecified),-7.3%,u,i,-4.6%,-20.7%,x,x,x,x
CN=c1scc(-c2ccccc2F)n1/N=C/c1ccc[nH]1,-6.7%,35.5µM*,i,x,0.4%,17.0%,6.0%,u,-34.1%
CC1(C)c2ccccc2N2CC(=O)N(CC(N)=O)C21C (stereo unspecified),-12.5%,u,31.6µM*,x,56.2µM*,x,x,x,x
CN(C)c1ccc(O)c2c1C[C@@H]1C[C@H]3C(N(C)C)C(=O)C(C(N)=O)=C(O)[C@@]3(O)C(=O)C1=C2O (stereo partly specified),-11.5%,x,u,x,x,-2.0%[57.1 µM],9.8%[57.1 µM],-10.6%,u
COc1ccc(C2=NN(C(=O)CCCC(=O)O)C(c3cn(-c4ccccc4)nc3-c3ccccc3)C2)cc1 (stereo unspecified),-0.8%,-4.9%,-0.2%,x,0.299µM*,x,x,x,x
NC(=O)C1CCN(c2nc(-c3cccc4sc5ccccc5c34)cs2)CC1,x,-3.2%,x,x,x,x,x,x,x
C/C(=N\NC(=O)c1c[nH]c2ccccc12)c1ccccn1,-0.5%,3.2%,-21.7%,8.91µM*,-20.3%,x,x,x,x
N#Cc1nc(Nc2ccccc2)nc(NC2CCCC2)n1,-9.5%,-2.6%,-14.4%,x,x,x,x,x,x
O=C1CC[C@@H](C(=O)N[C@@H](Cc2cnc[nH]2)C(=O)N[C@@H](Cc2c[nH]c3ccccc23)C(=O)N[C@@H](CO)C(=O)N[C@@H](Cc2ccc(O)cc2)C(=O)O)N1,-0.2%,-3.7%,10.0%,x,x,x,x,x,x
COc1ccc(C2/C=C\[C@H](O[Si](C)(C)C(C)(C)C)[C@H](C(C)C)CC(=O)N2Cc2ccccc2)cc1 (stereo partly specified),0.5%[75.6 µM],-5.4%,i,x,x,x,x,x,x
Cc1ccc[n+](CC(=O)Nc2c(Cl)cc(Cl)cc2Cl)c1,-0.9%,u,6.5%,5.4%,-6.5%,x,x,x,x
CCN(CC)CCNC(=O)Cn1nc(C)c2c(C)n(-c3ccccc3)nc2c1=O,0.0%,x,x,x,x,x,x,x,x
C=CCOC(=O)C1C(=O)CC(C)(O)C(C(=O)OCC=C)C1c1ccc(OCC)cc1 (stereo unspecified),-1.3%,-0.3%,-11.3%,31.5%,-12.0%,x,x,x,x
CCCCn1c(NC(=S)Nc2ccccc2)nc2ccccc21,-6.9%,6.3%,-1.7%,17.8µM*,-15.3%,x,x,x,x
O=c1c(-c2c(O)cc(O)c3c(=O)cc(-c4ccc(O)cc4)oc23)c(-c2ccc(O)cc2)oc2cc(O)cc(O)c12,12.6µM*,0.794µM*,12.6µM*,x,56.2µM*,14.1µM*,u,2µM*,0.0%
CC(=O)Nc1ccc(-c2csc(N3CCC(C(N)=O)CC3)n2)cc1,x,-1.0%,x,x,x,x,x,x,x
CC(C)(C)n1ncc2c(=O)n(Cc3c(F)cc(Cl)cc3F)cnc21,x,-0.1%,x,x,x,x,x,x,x
Nc1nc(Cl)nc2c1ncn2[C@@H]1O[C@H](CO)[C@H](O)[C@H]1O,x,-3.4%,-6.3%,x,x,x,-5.8%[57.1 µM],-27.8%,x

# Screening results: PubChem BioAssay, National Center for Advancing Translational Sciences (NCATS)
